Experimental findings from ChEMBL document CHEMBL1961873, “Compounds: GSK PKIS; Assays: Nanosyn kinase panel” (2012) are described below.

By inhibition is commonly meant the drop in the measured response relative to a control, in per cent.

Molecules are shown by their SMILES.

Assay [1] addresses Death-associated protein kinase 1 (Homo sapiens) (UniProt P53355). The conditions noted are these: at 1 µM.
For assay [2], the target named is T1, Serine/threonine-protein kinase DCLK2 (Homo sapiens) (UniProt Q8N568).
T1 sequence (whole entry): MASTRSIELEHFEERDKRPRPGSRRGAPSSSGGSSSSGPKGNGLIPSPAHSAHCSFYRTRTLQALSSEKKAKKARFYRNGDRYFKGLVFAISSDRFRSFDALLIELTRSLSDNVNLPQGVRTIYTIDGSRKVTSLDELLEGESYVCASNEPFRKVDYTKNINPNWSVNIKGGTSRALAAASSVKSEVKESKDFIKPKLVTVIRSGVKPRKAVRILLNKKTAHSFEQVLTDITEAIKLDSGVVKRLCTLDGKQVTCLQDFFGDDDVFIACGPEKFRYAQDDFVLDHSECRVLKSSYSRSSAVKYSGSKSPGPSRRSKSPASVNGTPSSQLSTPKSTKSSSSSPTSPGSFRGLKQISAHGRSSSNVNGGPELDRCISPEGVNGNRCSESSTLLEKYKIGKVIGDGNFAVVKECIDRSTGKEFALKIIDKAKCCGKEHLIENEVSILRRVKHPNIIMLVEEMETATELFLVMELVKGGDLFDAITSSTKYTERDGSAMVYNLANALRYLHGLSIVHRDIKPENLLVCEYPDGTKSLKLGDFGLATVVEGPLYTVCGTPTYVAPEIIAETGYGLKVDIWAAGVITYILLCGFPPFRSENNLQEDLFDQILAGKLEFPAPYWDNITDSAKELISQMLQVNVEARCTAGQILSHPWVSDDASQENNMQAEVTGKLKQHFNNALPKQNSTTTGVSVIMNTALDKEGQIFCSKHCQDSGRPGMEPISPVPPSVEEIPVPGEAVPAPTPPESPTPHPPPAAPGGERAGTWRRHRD
The conditions noted are these: at 0.1 µM.

The target in assay [3] is T1, Serine/threonine-protein kinase DCLK2 (Homo sapiens). The conditions noted are these: at 1 µM.
The target in assay [4] is MAP kinase-activated protein kinase 2 (Homo sapiens) (UniProt P49137). The conditions noted are these: at 0.1 µM.
For assay [5] the target is unchanged. The settings on record: at 1 µM.
Assay [6] concerns the target MAP kinase-activated protein kinase 3 (Homo sapiens) (UniProt Q16644). The settings on record: at 0.1 µM.
Assay [7] shares this target. The settings on record: at 1 µM.
The target of assay [8] is Serine/threonine-protein kinase MARK1 (Homo sapiens) (UniProt Q9P0L2). The settings on record: at 0.1 µM.
For assay [9] the target is unchanged. The settings on record: at 1 µM.
For assay [10], the target named is MAP/microtubule affinity-regulating kinase 3 (Homo sapiens) (UniProt P27448). The conditions noted are these: at 0.1 µM.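 Note: mean percent inhibition of MARK3 kinase activity, measured within the GSK PKIS screening panel.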
MAP/microtubule affinity-regulating kinase 3 (Homo sapiens), sequence (P27448 whole entry, looked up): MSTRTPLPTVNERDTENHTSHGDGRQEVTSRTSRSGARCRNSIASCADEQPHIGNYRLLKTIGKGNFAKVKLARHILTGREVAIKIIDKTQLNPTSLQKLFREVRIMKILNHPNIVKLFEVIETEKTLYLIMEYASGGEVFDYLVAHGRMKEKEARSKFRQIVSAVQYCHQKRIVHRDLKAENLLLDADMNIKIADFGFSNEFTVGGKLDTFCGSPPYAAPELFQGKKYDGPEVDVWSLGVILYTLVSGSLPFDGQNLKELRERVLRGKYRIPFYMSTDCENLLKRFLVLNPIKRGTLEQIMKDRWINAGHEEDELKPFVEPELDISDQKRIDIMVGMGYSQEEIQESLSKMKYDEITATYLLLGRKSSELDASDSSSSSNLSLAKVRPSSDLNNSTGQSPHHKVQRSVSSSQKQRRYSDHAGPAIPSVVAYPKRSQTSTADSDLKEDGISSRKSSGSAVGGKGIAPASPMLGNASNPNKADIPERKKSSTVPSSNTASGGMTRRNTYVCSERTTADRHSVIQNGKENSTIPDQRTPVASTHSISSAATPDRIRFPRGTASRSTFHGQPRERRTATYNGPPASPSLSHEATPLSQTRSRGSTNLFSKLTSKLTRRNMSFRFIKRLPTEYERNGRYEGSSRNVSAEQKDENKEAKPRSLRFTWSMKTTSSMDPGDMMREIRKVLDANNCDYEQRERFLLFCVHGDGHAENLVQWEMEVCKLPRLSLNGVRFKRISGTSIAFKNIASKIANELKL

MAP kinase-activated protein kinase 2 (Homo sapiens), sequence (P49137 whole entry, looked up): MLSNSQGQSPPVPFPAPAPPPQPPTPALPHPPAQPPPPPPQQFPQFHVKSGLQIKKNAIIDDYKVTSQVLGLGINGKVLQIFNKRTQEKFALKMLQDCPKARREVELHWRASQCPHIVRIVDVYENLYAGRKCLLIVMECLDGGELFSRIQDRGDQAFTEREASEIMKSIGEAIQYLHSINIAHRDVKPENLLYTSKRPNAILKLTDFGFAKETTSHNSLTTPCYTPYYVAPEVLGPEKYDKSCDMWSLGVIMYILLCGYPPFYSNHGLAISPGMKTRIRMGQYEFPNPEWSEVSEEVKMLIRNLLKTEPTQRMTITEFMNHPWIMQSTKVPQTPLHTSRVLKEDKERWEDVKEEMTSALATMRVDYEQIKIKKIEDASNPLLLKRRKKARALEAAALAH
Serine/threonine-protein kinase MARK1 (Homo sapiens), sequence (Q9P0L2 whole entry, looked up): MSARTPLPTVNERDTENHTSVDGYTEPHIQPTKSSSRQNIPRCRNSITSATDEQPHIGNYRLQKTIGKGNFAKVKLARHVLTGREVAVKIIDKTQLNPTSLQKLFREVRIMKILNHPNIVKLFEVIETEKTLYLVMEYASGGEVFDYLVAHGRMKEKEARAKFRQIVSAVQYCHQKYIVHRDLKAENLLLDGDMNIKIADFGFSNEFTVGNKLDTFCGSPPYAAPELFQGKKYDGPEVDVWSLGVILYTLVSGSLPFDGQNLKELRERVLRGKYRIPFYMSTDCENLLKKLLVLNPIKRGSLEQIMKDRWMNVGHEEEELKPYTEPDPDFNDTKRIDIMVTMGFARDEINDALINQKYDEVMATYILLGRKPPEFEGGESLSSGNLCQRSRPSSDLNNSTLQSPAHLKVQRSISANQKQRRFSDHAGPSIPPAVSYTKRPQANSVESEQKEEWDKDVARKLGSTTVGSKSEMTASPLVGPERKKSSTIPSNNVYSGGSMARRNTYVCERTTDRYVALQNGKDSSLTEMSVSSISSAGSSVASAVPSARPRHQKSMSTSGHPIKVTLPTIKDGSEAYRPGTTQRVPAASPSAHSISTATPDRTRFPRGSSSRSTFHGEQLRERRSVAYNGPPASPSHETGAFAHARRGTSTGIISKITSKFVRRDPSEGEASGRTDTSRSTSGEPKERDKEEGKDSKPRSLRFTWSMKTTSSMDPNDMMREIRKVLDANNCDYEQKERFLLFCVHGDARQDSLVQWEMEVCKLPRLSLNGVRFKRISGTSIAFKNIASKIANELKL
Death-associated protein kinase 1 (Homo sapiens), sequence (P53355 whole entry, looked up): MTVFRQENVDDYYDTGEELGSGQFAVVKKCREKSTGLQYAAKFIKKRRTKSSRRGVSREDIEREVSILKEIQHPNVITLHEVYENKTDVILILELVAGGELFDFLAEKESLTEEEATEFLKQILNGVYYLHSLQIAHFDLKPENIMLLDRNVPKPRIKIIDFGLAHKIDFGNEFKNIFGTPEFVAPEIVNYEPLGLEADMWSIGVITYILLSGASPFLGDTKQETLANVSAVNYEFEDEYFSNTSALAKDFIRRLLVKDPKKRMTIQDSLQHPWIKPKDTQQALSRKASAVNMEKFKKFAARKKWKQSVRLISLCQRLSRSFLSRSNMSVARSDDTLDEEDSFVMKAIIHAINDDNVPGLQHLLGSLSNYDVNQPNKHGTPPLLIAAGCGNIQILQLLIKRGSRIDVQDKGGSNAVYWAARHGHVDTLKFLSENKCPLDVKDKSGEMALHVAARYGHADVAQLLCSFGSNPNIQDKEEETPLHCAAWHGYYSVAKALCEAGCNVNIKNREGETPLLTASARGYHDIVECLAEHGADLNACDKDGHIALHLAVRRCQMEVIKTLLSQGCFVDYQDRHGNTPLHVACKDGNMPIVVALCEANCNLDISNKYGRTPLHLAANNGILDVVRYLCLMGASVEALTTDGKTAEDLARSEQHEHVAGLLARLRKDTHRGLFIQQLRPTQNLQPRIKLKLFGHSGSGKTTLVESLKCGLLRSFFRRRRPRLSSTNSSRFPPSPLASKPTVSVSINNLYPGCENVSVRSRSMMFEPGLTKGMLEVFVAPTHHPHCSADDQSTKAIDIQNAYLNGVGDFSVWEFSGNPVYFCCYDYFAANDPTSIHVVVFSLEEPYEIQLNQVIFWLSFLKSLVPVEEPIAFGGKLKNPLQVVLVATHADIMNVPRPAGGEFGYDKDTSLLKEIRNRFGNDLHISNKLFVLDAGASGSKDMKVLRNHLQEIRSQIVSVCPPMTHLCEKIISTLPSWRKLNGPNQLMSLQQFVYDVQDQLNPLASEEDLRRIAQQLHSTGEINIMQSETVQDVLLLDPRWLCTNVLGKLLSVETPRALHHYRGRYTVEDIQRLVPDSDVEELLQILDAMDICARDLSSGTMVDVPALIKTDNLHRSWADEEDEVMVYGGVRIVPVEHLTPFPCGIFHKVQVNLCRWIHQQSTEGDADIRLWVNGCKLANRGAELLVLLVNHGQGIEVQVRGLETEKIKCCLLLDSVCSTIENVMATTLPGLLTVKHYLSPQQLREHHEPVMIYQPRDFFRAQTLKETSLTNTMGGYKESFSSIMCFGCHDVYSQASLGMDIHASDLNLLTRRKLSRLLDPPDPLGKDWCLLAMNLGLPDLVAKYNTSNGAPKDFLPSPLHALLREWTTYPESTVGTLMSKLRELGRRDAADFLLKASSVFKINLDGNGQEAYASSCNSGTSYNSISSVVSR
MAP kinase-activated protein kinase 3 (Homo sapiens), sequence (Q16644 whole entry, looked up): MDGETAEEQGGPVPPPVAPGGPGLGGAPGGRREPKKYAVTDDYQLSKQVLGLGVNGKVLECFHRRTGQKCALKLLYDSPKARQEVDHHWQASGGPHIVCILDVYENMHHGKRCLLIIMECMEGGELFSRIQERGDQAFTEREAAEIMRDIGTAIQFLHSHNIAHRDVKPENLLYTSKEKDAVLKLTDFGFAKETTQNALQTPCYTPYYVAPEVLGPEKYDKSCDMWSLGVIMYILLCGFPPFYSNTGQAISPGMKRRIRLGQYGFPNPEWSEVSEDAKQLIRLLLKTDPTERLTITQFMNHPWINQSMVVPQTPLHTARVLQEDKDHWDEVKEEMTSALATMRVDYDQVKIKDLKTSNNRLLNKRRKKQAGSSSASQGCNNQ

`COc1ccc2ncn(-c3cc(O[C@H](C)c4ccccc4Cl)c(C(N)=O)s3)c2c1`: the inhibition was 1.29% in assay [1]; -3.36% in [2]; -2.8% in assay [3]; 1.56% in assay [4]; 1.62% in [5]; 3.18% in assay [6]. Also, the inhibition in assay [7] was 2.49%; in assay [8] it was 3.24%; in assay [9], 2.92%; in assay [10], 3.81%.
For `CS(=O)(=O)CCNCc1cc(-c2cc3c(Nc4ccc(OCc5cccc(F)c5)c(Cl)c4)ncnc3s2)cs1`, the inhibition in assay [1] is -0.04%; in [2] it was 0.09%; in assay [3], 1.12%; in assay [4], 2.75%; in assay [5] it was 3.42%; in assay [6] it was 3.37%. Also, the inhibition in [7] is 4.64%; in assay [8] it was -0.03%; in assay [9], 3.02%; in [10] it was 0.84%.
For the molecule `C/C(Nc1ccc(S(N)(=O)=O)cc1)=C1/C(=O)Nc2ccccc21`, the inhibition in assay [1] is 1.66%; in assay [2], 4.83%; in [3], 2.32%; in assay [4], -0.92%; in assay [5] it was -0.57%; in assay [6], -0.79%. For the same molecule, the inhibition in [7] is -0.11%; in assay [8], 4.3%; in assay [9], 32.8%; in assay [10], 2.37%.
Regarding `NCc1ccc(-n2c(-c3nonc3N)nc3cnccc32)cc1`, the inhibition in [1] is 9.98%; in assay [2] it was -0.49%; in assay [3], 2.47%; in assay [4], 1.78%; in assay [5], 1.8%; in [6], 4.33%. The inhibition in assay [7] was 4.65%; in assay [8], 6.36%; in [9], 23.2%; in [10], 5.76%.
Take `COc1cc(Nc2ncc3c(C)nc(-c4cccc(Oc5ccccc5)c4)n3n2)cc(OC)c1OC`: the inhibition in assay [1] was found to be 11.9%; in [2], 0.71%; in assay [3], 0.09%; in [4], 3.12%; in assay [5], 3.35%; in assay [6], 8.12%. Moreover, the inhibition stood at 7.79% in assay [7], 1.87% in assay [8], 6.76% in [9] and 3.73% in assay [10].
As for `CCS(=O)(=O)c1ccc(OC)c(Nc2ncc(-c3ccccc3Cl)o2)c1`, the inhibition in [1] is 4.97%; in assay [2], -0.26%; in [3] it was 5.11%; in assay [4], 0.24%; in assay [5] it was -0.21%; in assay [6] it was 2.9%. Besides, the inhibition in assay [7] was determined as 3.29%; in assay [8] it was 0.31%; in assay [9], 0.38%; in assay [10] it was 1.45%.
Regarding `NS(=O)(=O)c1ccc(N/N=C2\C(=O)Nc3ccc(C(=O)NCCCn4ccnc4)cc32)cc1`, the inhibition in assay [1] came out at 14.2%; in [2], 1.59%; in assay [3], 2.86%; in assay [4] it was 4.69%; in [5] it was 5.55%; in assay [6], 9.93%. Also, the inhibition in assay [7] was found to be 10.6%; in assay [8] it was 5.69%; in assay [9], 22.3%; in [10], 1.88%.
Consider `c1ccc(Oc2ccc(Nc3ncc(-c4ccccc4)o3)cc2)cc1`, for which the inhibition in [1] is 0.04%; in assay [2], 0.28%; in assay [3], -1.82%; in [4], 0.81%; in assay [5] it was 0.09%; in assay [6], 1.72%. Further, the inhibition in assay [7] is 1.73%; in [8], 1.66%; in assay [9], 0.44%; in [10] it was -0.01%.
For `O=C(Nc1n[nH]c2cc(-c3ccccc3)ccc12)C1CC1`, the inhibition in assay [1] worked out at 7.04%; in assay [2], 0.55%; in assay [3], 1.05%; in assay [4], 3.04%; in assay [5], 2.8%; in assay [6], 5.91%. For the same molecule, the inhibition in assay [7] was 4.31%; in assay [8], 4.97%; in assay [9] it was 9.42%; in [10] it was 5.89%.
`COc1cc2ncn(-c3cc(OCCc4ccccc4)c(C(N)=O)s3)c2cc1OC`: the inhibition stood at 1.51% in assay [1]; 0.43% in [2]; 0.05% in [3]; 0.61% in assay [4]; 1.03% in [5]; 2.1% in assay [6]. The inhibition in [7] was 4.28%; in assay [8] it was 3.11%; in [9], 3.45%; in [10], 3.88%.
On to `CN(C)c1ccc2c(c1)/C(=C/Nc1ccc(S(N)(=O)=O)cc1)C(=O)N2`, for which the inhibition came out at 1.27% in [1]; 1.9% in [2]; 5.58% in [3]; 0.97% in assay [4]; 1.33% in [5]; 0.95% in [6]. Further, the inhibition in assay [7] is -0.05%; in assay [8], 6.96%; in [9], 36.4%; in assay [10], 6.41%.
As for `O=C1Nc2ccccc2/C1=C/Nc1ccc(-n2cncn2)cc1`, the inhibition is 7.29% in [1]; 1.71% in assay [2]; -2.02% in assay [3]; 2.96% in [4]; 2.54% in [5]; 3.98% in assay [6]. In addition, the inhibition in [7] came to 3.15%; in assay [8], 5.86%; in [9], 25.4%; in assay [10], 3.28%.
Turning to `C[C@@H](Oc1cc(-n2cnc3ccc(OCC4CCN(C)CC4)cc32)sc1C(N)=O)c1ccccc1Cl`, the inhibition is 9.2% in assay [1]; 0.87% in [2]; 4.91% in assay [3]; 2.09% in assay [4]; 4.06% in assay [5]; 2.95% in assay [6]. In addition, the inhibition in assay [7] came out at 3.34%; in assay [8] it was 3.83%; in assay [9], 24.3%; in assay [10] it was 4.91%.
`COc1ccc(-c2ccc3c(NC(=O)C4CC4)n[nH]c3n2)cc1`: the inhibition in [1] is 3.76%; in assay [2], -1.52%; in assay [3], 2.41%; in assay [4], 1.32%; in [5], 1.4%; in [6], 1.44%. The inhibition in assay [7] is 3.8%; in [8], 1.93%; in [9], 5.02%; in assay [10], 2.03%.
As for `COc1cc(N2CCN(C(C)C)CC2)ccc1Nc1nc(Nc2ccc(F)cc2C(=O)NC[C@@H](O)CO)c2cc[nH]c2n1`, the inhibition in assay [1] was 46.8%; in assay [2] it was 2.24%; in [3], -4.14%; in assay [4], 1.77%; in assay [5] it was 2.39%; in assay [6], 4.35%. In addition, the inhibition was 4.3% in [7], 3.88% in assay [8], 7.69% in assay [9] and 1.03% in assay [10].
As to `Fc1ccc(-c2nc3n(c2-c2ccncc2)CCS3)cc1`, the inhibition in [1] is 2.21%; in assay [2], -0.75%; in assay [3] it was -3.53%; in [4], 0.87%; in assay [5] it was 0.79%; in assay [6] it was 8.6%. The inhibition in assay [7] came to 19.8%; in [8], 4.51%; in assay [9], 4.67%; in assay [10], 3.87%.
As for `Fc1ccc(-c2c(-c3ccncc3)nc3n2CCS3)cc1`, the inhibition is -1.77% in assay [1]; -5.23% in assay [2]; -4.37% in [3]; 0.4% in assay [4]; 0.36% in assay [5]; 1.43% in assay [6]. For the same molecule, the inhibition in assay [7] was 1.3%; in assay [8] it was 2.07%; in [9], 3.24%; in [10], 1.44%.
